From PubChem BioAssay AID1209 (Sanford-Burnham Center for Chemical Genomics, 2008)
Several values for one entry are separate records, joined by “and”; a condition that tells them apart may be missing. Equal entries are not always repeated. The whole screen tested about 190,000 compounds, of which about 810 (0.43%) were called active. The entries come from a sample that favours actives as a whole. A number with no mark means an inactive call. Cut-off read from the data, not from the text of the source: active = inhibition above about 50%; inactive = the rest.

molecular target: Mannose-6-phosphate isomerase (Homo sapiens) (UniProt P34949); assay: MPI enzyme activity inhibition – biochemical, fluorescence intensity, coupled assay, primary screen (AID 1209); conditions: purified PMI enzyme, at 20 µM, active compounds read high;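 note: plate controls were DMSO vehicle for no effect and wells lacking substrate for full effect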
Sequence (P34949 whole entry, looked up): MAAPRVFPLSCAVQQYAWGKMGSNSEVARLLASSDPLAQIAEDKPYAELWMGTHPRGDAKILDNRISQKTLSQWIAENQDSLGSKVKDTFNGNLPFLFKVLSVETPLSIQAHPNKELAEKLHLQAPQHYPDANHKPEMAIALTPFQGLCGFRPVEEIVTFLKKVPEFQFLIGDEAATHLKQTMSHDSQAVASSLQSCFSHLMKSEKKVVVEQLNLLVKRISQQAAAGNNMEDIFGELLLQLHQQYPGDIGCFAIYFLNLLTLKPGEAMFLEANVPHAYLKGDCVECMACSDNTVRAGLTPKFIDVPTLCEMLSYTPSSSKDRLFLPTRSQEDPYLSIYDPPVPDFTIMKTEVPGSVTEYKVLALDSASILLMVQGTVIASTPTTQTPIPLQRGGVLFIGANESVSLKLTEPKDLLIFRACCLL

Structure (SMILES) | inhibition
CCOC(=O)c1sc(N)c(C(=O)Nc2ccccc2)c1C | 44.4%
Cc1cc(C)c(C#N)c(Cl)n1 | 21%
CCN(CC)C(=O)CSc1nnc(COc2ccc(OC)cc2)n1N | 1.7%
COC(=O)c1ccc(OC)cc1OCC(=O)N1CCN(c2ccc(F)cc2)CC1 | 13.1%
COc1cc(C)c(NC(c2ccccc2)c2ccccc2)cc1OC | 16.1%
Cc1ccccc1NC(=S)NC1CC2CCC(C1)N2Cc1ccco1 (stereo not drawn) | -0.8%
O=c1c2ccccc2sn1-c1ccccc1 | 87.2% (active)
CC1=CC(C)(C)Nc2ccc(OC(=O)CN3C(=O)c4ccccc4C3=O)cc21 | 16.6%
COc1ccc(NC(C)C(=O)N/N=C/c2cc(Br)ccc2OC)cc1 (stereo not drawn) | 11.5%
COc1ccc(OC)c(-c2c3cc(O)c(=O)cc-3oc3cc(O)c(O)cc23)c1 | 61.1% (active)
CCN(CC(=O)NCc1ccc(F)cc1)Cc1cc(=O)n2ccsc2n1 | -30.2%
CCOC(=O)C1C(c2ccc(O)c(O)c2)NC(=S)NC1(O)C(F)(F)F (stereo not drawn) | 61.7% (active)
Cc1ccc(/C=C/C(=O)CCC(=O)O)cc1 | -0.7%
S=C1NC2(CCCC2)Nc2ccccc21 | -71.4%
COc1ccc(N2C(=O)CCC(C(=O)NCCN3CCOCC3)C2c2ccc(OC)c(OC)c2)cc1 (stereo not drawn) | 17.2%
Cc1c(Br)c([N+](=O)[O-])nn1CC(=O)Nc1ccccn1 | 7.8%
CCOC(=O)C1CCN(CCC(=O)Nc2ccc(Cl)cc2)CC1 | 7.1%
Brc1ccc(-c2nnc3sc(CN4CCC5(CC4)OCCO5)cn23)cc1 | 7.3%
Cc1nc(NC(=O)c2ccccc2)sc1-c1csc(Nc2ccc(Cl)cc2)n1 | 53.1% (active)
CCOc1cc(/C=C2/C(=O)N(c3ccccc3)N=C2C)ccc1OC(=O)c1ccco1 | 37.5%
FC(F)(F)c1cccc(NC(=S)N2CCN(c3ccccn3)CC2)c1 | -17%
c1ccc(-c2ccccc2-n2cnnn2)cc1 | -7.6%
Cc1cc(=O)n2[nH]c(-c3ccc(F)cc3)nc2n1 | 7.6%
Cc1cccc(-n2nnc(C(=O)NCc3ccco3)c2N)c1 | -18.8%
N/C(COc1ncn(-c2ccccc2)n1)=N\S(=O)(=O)c1ccc(Cl)cc1Cl | 9.1%

Structure (SMILES) | inhibition
COc1ccc(/C=C(/NC(=O)c2ccccc2)C(=O)N/N=C/c2ccncc2)c(OC)c1 | 18.6%
CN(C(=S)Nc1ccccc1)c1ccccc1 | 3.2%
CCOC(=O)C1=C(C)Nc2ccccc2N=C1NC(=O)Cc1ccc(Br)cc1 | 18.8%
N#Cc1nc(COc2ccccc2)oc1NCCCn1ccnc1 | 0.3%
Cc1ccc(NC(=O)Cn2cc(C(F)(F)F)cc(Cl)c2=O)cc1Cl | 3.2%
COc1ccc(-c2nc(N)ncc2-c2csc(C)n2)c(O)c1OC | 6.8%
O=C(COc1cccnc1[N+](=O)[O-])N1CCN(C(=O)c2ccco2)CC1 | 57.6% (active)
O=C(CN1C(=O)CCC1=O)c1ccc(-c2ccccc2)cc1 | 5.6%
CC(C)CC(c1nnnn1CCc1ccccc1)N1CCN(C(=O)c2ccco2)CC1 (stereo not drawn) | 7.4%
CC(=O)c1ccc2c3c(cccc13)C(=O)N(c1c(C)nn(C)c1C)C2=O | 74.2% (active)
O=C1OC(Nc2ncccn2)c2ccccc21 (stereo not drawn) | 4.9%
O=c1oc2c(O)c(O)cc3c(=O)oc4c(O)c(O)cc1c4c23 | 67.5% (active)
O=C(NCc1ccncc1)c1cncc(Br)c1 | 2%
Cc1nn(C)cc1C(=O)Nc1cc(Oc2ccc(Cl)cc2)cc([N+](=O)[O-])c1 | -2.9%
NC(=O)C1CCN(C(=S)c2ccc(-c3ccc(Br)cc3)o2)CC1 | -10%
CCOCc1[nH]c(=S)[nH]c(=O)c1Cc1ccc(OCC(C)C)cc1 | -4%
O=C(NCc1cccnc1)c1ccc(COc2ccc3c(c2)CCC3)o1 | 11%
Cc1cc(C)cc(OCC(=O)Nc2cccc(-c3nc4ncccc4o3)c2)c1 | -1%
CCOc1cccc2cc(C(C)=O)oc12 | -14.2%
Cc1cccc(-n2c(=O)c3c4c(sc3n3c(=S)[nH]nc23)CCC4)c1 | -0.7%
c1cnc2c(c1)ccc1cccnc12 | 5.7% and 24.3%
CCCNC(=S)Nc1ccc2nc(-c3ccccn3)c(-c3ccccn3)nc2c1 | 26.5%
Cc1ccc(-c2nc3ncccc3o2)cc1NC(=O)COc1ccccc1 | 3.5%
COc1cccc(N2C(=O)/C(=C\c3cccs3)NC2=S)c1 | -20.3%
Cc1cc(O)c2c(c1)C(O)(C1OC(CO)C(O)C(O)C1O)c1cccc(O)c1C2=O (stereo not drawn) | 2%

Structure (SMILES) | inhibition
N#CC1=C(N)Oc2n[nH]c(-c3cccs3)c2C1C1C=CCCC1 (stereo not drawn) | 2.1%
O=C(COC(=O)c1cccc(Cl)c1)Nc1cc(Cl)ccc1Oc1ccccc1 | 18.8%
COc1ccccc1OCc1nc(-c2cccc([N+](=O)[O-])c2)no1 | 2.9%
CN(C)S(=O)(=O)c1cccc(C(=O)NCCc2ccccc2)c1 | 3.3%
COCC(=O)N(C)c1nnc(-c2cnccn2)s1 | -3.9%
CS(=O)(=O)N1N=C(c2ccc(Br)cc2)CC1c1cccs1 (stereo not drawn) | 12.1%
CC(O)[C@@H](C(=O)N1CCNCC1)n1cc(CCCCN)nn1 (stereo partly drawn) | 4%
CCN(CC)S(=O)(=O)c1ccc(N2CCCC2)c(NS(=O)(=O)c2ccc(OC)cc2)c1 | -1.6%
COc1ccc(N(CC(=O)Nc2ccc3c(c2)OCO3)S(C)(=O)=O)c(OC)c1 | -4.4%
CCCC(=O)n1nc(-c2cccnc2)nc1NCc1ccccc1 | 3.3%
O=C(Cc1csc(NC(=O)c2ccc(F)cc2)n1)NO | 0.3%
CC(=O)NC1=NN(C(C)=O)C(c2ccccc2)S1 (stereo not drawn) | 10.4%
COc1ccc2nc(/N=C\N(C)C)sc2c1 | 7%
COc1cc(CNc2ccc(CNc3ncn[nH]3)cc2)ccc1OCC(=O)NC(C)(C)C | 0.6%
COCCn1c(=O)[nH]c2cc(C(=O)NCCc3ccc(S(N)(=O)=O)cc3)ccc2c1=O | -4.1%
N#Cc1ccc(OCC(=O)NCCc2ccc(S(N)(=O)=O)cc2)cc1 | -7%
CCOC(=O)C1CCN(C(=O)CC(C)c2ccccc2)CC1 (stereo not drawn) | -0.6%
O=C(CN1c2cccc3cccc(c23)S1(=O)=O)N1CCOCC1 | 1%
Cc1nc2ccc(NC(=O)c3ccc(S(=O)(=O)N4CCOCC4)cc3)cc2s1 | 1.9%
O=C(NCc1ccco1)c1cccc(Nc2nc3ccc(Br)cc3[nH]2)c1 | 22%
CSc1ccccc1NC(=O)CN(C)Cc1ccc(Br)cc1 | 16%
CC(=O)NC(CCS(C)(=O)=O)C(=O)Nc1ccccc1 (stereo not drawn) | 7.8%
CCOCC(=O)Nc1nc2ccc(OCC)cc2s1 | -3%
CN1c2ccccc2N(C)C1(C)c1ccccc1 | 26.1%
CCOc1cc(C2NC(=O)NC(c3ccccc3)=C2C(C)=O)ccc1OC(C)=O (stereo not drawn) | 7%

Structure (SMILES) | inhibition
Cc1ccc(-n2nc3cc(C)c(N)cc3n2)cc1 | 75.3% (active)
CCSc1nnc(NC(=O)c2ccc(S(=O)(=O)N(C)C)cc2)s1 | -9.1%
O=C1CCCN2N=C(SCC(=O)N3N=C(c4ccc(Br)cc4)CC3c3ccc(F)cc3)SC2=N1 (stereo not drawn) | 22.3%
COCCOC(=O)C1=C(C)NC2(O)c3ccccc3C(=O)C12O (stereo not drawn) | 70.5% (active)
CC(=O)n1cc(Nc2ccc([N+](=O)[O-])cc2)c2ccccc21 | -30.8%
Cc1cc(C(=O)Nc2ccc(C(=O)O)cc2)c(-c2ccccc2)o1 | 4%
Cc1cc(C)cc(-n2c(O)c(C=NC3CCS(=O)(=O)C3)c3ccccc3c2=O)c1 (stereo not drawn) | 14.1%
Cc1cccc(NC(=S)N(CCCN2CCOCC2)Cc2ccccn2)c1 | -1.4%
COc1cc(/C=C/C(=O)OCC(=O)Nc2cc(C(F)(F)F)ccc2N2CCOCC2)ccc1O | 13%
O=C(Cn1nnc(-c2ccccc2)n1)OC1CCOC1=O (stereo not drawn) | -0.6%
Cc1ccc(C(=O)CSc2ncn[nH]2)cc1 | -6.3%
COc1cc(N=c2ssnc2Cl)c(OC)cc1Cl | 98.9% (active)
Cc1c(Nc2cc(N3CCCCCC3)c3nonc3c2[N+](=O)[O-])c(=O)n(-c2ccccc2)n1C | 55% (active)
Cc1cccc(C)c1NC(=O)CSc1nnc([C@H](C)NC(=O)OC(C)(C)C)o1 | -1.6%
CCOc1c(O)ccc(/C=C2\SC(=S)NC2=O)c1[N+](=O)[O-] | 55.7% (active)
CCOC(=O)C1=C(C)NC(=O)CC1c1cc2c(cc1[N+](=O)[O-])OCO2 (stereo not drawn) | 53.2% (active)
O=C(CCN1CCN(c2ccccc2F)CC1)Nc1ccccc1F | -9.9%
COc1ccc(Br)cc1C1CC(=O)N2CN(C)CSC2=C1C#N (stereo not drawn) | 27.6%
CC(=O)OCCCNc1cc(Sc2ccc(Cl)cc2)c2nonc2c1[N+](=O)[O-] | 30.1%
COc1ccc(C2NC(=O)NC3=C2CCc2ccccc23)cc1 (stereo not drawn) | 70.7% (active)
CCc1cccc2c(C(=O)Cn3nnc(-c4ccc(OC)c(OC)c4)n3)c[nH]c12 | 13.9%
Cc1cc(C)cc(NC(=S)N2CCN(c3ccc(F)cc3)CC2)c1 | 10%
CC1(C)C(=O)OC(c2cccn2-c2ccc([N+](=O)[O-])cc2)C(C)(C)C1=O (stereo not drawn) | 67.5% (active)
